Laboratory results from ChEMBL document CHEMBL3988442, “University of Dundee, Small-Polar-MMV Screening Library” (2021).
For some assays here: Potency and affinity values are given separately.

Assays:
Parameters in all cases: scale not given: direction of the effect not stated beside the values
[1] = biological target: Protein translocase subunit SecA (Escherichia coli (strain K12)) (UniProt P10408); experiment: Assay to Identify E. coli SecA ATPase Inhibitors; format: functional; settings: 30 µM
Chain of Protein translocase subunit SecA (Escherichia coli (strain K12)) (P10408 whole entry): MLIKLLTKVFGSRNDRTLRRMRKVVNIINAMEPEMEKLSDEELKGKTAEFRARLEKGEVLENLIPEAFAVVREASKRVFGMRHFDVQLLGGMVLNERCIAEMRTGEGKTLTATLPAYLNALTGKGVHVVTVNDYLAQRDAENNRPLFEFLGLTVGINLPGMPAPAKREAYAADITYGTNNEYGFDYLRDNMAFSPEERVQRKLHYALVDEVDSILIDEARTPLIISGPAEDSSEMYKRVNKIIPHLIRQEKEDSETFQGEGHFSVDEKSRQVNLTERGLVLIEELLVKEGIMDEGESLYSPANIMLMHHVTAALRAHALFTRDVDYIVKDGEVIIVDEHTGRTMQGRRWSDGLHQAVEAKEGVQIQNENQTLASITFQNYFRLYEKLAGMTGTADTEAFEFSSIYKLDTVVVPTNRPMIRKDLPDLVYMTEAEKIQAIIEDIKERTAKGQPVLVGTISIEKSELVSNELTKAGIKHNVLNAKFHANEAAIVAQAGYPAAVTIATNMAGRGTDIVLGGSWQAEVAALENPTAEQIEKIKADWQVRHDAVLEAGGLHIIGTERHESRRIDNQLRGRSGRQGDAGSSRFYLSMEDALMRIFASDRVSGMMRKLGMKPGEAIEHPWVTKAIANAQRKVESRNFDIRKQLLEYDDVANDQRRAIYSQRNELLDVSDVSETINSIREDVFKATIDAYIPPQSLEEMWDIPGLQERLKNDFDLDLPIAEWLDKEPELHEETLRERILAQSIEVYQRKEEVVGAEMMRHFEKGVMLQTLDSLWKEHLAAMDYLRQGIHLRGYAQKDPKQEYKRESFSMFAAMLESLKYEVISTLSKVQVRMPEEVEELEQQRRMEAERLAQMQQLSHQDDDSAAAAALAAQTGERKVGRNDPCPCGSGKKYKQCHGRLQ

[2] = biological target: T1, Ubiquitin-activating enzyme e1, putative (Leishmania donovani (strain BPK282A1)) (UniProt E9BSI1); experiment: Leishmania donovani Ubiquitin Activating Enzyme (LdE1); format: functional; settings: 30 µM
T1 sequence (whole entry): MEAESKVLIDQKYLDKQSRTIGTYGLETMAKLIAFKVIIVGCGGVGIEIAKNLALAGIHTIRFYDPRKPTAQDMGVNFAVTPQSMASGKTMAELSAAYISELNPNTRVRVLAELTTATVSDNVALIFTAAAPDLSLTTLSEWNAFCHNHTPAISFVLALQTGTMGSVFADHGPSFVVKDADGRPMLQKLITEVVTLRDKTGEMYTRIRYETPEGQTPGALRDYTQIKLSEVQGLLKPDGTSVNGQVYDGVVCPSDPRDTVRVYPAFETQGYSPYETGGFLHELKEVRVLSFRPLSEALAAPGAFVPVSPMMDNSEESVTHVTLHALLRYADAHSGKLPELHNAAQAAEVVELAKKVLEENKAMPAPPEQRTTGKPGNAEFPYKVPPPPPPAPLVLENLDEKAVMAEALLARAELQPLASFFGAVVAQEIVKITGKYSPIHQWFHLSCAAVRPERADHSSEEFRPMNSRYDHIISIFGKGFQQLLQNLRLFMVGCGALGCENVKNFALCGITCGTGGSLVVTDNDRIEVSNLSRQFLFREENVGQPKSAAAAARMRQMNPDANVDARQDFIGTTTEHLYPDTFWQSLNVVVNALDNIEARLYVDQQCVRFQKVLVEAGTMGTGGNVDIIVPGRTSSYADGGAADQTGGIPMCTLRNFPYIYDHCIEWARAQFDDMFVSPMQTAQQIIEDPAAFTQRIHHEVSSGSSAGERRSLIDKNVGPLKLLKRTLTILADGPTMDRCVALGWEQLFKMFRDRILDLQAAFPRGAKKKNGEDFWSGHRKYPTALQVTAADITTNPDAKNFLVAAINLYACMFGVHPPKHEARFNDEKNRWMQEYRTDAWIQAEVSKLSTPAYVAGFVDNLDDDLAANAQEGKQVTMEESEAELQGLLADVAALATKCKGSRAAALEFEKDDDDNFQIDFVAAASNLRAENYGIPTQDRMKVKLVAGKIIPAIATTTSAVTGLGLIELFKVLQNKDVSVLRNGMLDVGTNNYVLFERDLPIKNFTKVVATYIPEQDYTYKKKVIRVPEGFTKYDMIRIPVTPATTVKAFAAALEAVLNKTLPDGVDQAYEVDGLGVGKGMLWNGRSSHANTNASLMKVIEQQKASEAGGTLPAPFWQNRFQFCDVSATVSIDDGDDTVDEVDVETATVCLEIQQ

[3] = biological target: AMP-activated protein kinase, AMPK (Homo sapiens) (UniProt P54646+O43741+P54619+Q9UGJ0+Q9Y478+Q13131+Q9UGI9); experiment: AMP-dependent Kinase enzyme assay. An in vitro enzyme assay that detects ADP turnover that is directly proportional to AMPK activity. This uses naive AMPK that is activated during the assay with MK-8722; format: functional; settings: 30 µM
[4] = biological target: Sialic acid-binding Ig-like lectin 9 (Homo sapiens) (UniProt Q9Y336); experiment: Hs-Siglec9 ALPHAscreen SOP 20170721; settings: 10 µM
Chain of Sialic acid-binding Ig-like lectin 9 (Homo sapiens) (Q9Y336 whole entry): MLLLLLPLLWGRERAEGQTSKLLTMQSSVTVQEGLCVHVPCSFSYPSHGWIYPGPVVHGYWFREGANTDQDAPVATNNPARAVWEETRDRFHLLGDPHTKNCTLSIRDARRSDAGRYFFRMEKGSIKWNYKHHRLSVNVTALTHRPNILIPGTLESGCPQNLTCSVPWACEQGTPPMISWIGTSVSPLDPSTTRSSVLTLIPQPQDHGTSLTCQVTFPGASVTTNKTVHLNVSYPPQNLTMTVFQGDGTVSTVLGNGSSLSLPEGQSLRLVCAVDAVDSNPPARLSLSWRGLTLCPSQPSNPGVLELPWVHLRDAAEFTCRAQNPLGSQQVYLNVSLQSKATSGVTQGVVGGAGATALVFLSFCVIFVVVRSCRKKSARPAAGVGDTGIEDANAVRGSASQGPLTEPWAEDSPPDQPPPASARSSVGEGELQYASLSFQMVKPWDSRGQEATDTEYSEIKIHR

Trypanosoma cruzi = experiment: Trypanosoma cruzi phosphomannomutase and mannose-1-phosphate guanylyltransferase assay; format: functional; settings: 10 µM
[5] = biological target: T2, Arginase-2, mitochondrial (Homo sapiens) (UniProt P78540); experiment: in vitro enzyme assay to detect the production of urea directly proportional to the activity of Arginase II; format: functional; settings: 33.3 µM; further: in the data most compounds retested in dose-response had high values
T2 sequence (whole entry): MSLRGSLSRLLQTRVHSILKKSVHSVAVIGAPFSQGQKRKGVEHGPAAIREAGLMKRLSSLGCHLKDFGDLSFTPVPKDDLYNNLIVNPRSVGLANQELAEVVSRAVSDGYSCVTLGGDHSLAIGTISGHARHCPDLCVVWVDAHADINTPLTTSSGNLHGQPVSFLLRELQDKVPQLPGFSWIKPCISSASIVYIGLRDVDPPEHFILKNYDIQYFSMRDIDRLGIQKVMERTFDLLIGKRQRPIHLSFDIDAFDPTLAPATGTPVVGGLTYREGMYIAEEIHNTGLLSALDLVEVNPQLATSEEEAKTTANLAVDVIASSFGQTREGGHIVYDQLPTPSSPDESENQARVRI

[6] = biological target: T3, Proteasome subunit beta (Trypanosoma cruzi) (UniProt O96673); experiment: Trypanosoma cruzi proteasome chymotrypsin-like activity (TcProtChymo) assay.; further: in the data most compounds retested in dose-response had high values; format: functional; settings: 9.37 µM
T3 sequence (whole entry): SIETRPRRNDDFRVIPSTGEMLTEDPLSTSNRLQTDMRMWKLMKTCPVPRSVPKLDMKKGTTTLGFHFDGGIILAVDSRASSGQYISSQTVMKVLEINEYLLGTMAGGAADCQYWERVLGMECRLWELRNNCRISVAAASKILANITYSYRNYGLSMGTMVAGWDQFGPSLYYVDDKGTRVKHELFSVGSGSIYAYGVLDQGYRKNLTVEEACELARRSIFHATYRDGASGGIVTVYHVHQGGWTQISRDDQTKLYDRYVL

Homo sapiens = species: Homo sapiens; experiment: To identify inhibition of the IFN signalling (Jak-Stat) pathway via expression of an eGFP reporter gene under the control of an IFN-stimulated response element (ISRE) containing MxA promoter.; format: functional; settings: 30 µM
[7] = biological target: T4, Tyrosyl-tRNA synthetase, putative (Trypanosoma cruzi (strain CL Brener)) (UniProt Q4DSP6); experiment: Trypanosoma cruzi tyrosyl tRNA synthetase (TcYRS) _High Tyrosine SOP; format: functional; settings: 30 µM; further: in the data most compounds retested in dose-response had high values
T4 sequence (whole entry): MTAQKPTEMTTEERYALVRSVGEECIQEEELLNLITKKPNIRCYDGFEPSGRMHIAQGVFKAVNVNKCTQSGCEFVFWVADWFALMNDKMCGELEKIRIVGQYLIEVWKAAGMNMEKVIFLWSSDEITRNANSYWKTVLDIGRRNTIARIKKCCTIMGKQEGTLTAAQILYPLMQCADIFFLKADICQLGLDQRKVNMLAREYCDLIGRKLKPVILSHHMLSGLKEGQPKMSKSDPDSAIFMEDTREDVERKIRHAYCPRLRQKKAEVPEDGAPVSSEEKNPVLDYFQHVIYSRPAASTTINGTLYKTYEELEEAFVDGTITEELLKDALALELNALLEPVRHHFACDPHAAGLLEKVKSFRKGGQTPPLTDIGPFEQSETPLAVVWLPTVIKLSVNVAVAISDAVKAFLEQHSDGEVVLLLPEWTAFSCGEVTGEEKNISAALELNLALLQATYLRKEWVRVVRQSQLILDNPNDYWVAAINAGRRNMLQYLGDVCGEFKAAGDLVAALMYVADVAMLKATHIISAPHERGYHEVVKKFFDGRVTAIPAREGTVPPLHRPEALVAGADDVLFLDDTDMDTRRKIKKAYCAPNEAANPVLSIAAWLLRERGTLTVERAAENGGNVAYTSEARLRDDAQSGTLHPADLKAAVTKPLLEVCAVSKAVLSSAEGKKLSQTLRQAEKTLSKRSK

[8] = biological target: T4, Tyrosyl-tRNA synthetase, putative (Trypanosoma cruzi (strain CL Brener)); experiment: Trypanosoma cruzi tyrosyl tRNA synthetase (TcYRS) SOP; format: functional; settings: 30 µM
[9] = biological target: Chromo domain-containing protein 1 (Saccharomyces cerevisiae (strain ATCC 204508 / S288c) (Baker's yeast)) (UniProt P32657); experiment: ScCHD-1 Enzyme Inhibition Assay; format: functional; settings: 30 µM; further: in the data most compounds retested in dose-response had high values
Chain of Chromo domain-containing protein 1 (Saccharomyces cerevisiae (strain ATCC 204508 / S288c) (Baker's yeast)) (P32657 whole entry, the tested form may be a part): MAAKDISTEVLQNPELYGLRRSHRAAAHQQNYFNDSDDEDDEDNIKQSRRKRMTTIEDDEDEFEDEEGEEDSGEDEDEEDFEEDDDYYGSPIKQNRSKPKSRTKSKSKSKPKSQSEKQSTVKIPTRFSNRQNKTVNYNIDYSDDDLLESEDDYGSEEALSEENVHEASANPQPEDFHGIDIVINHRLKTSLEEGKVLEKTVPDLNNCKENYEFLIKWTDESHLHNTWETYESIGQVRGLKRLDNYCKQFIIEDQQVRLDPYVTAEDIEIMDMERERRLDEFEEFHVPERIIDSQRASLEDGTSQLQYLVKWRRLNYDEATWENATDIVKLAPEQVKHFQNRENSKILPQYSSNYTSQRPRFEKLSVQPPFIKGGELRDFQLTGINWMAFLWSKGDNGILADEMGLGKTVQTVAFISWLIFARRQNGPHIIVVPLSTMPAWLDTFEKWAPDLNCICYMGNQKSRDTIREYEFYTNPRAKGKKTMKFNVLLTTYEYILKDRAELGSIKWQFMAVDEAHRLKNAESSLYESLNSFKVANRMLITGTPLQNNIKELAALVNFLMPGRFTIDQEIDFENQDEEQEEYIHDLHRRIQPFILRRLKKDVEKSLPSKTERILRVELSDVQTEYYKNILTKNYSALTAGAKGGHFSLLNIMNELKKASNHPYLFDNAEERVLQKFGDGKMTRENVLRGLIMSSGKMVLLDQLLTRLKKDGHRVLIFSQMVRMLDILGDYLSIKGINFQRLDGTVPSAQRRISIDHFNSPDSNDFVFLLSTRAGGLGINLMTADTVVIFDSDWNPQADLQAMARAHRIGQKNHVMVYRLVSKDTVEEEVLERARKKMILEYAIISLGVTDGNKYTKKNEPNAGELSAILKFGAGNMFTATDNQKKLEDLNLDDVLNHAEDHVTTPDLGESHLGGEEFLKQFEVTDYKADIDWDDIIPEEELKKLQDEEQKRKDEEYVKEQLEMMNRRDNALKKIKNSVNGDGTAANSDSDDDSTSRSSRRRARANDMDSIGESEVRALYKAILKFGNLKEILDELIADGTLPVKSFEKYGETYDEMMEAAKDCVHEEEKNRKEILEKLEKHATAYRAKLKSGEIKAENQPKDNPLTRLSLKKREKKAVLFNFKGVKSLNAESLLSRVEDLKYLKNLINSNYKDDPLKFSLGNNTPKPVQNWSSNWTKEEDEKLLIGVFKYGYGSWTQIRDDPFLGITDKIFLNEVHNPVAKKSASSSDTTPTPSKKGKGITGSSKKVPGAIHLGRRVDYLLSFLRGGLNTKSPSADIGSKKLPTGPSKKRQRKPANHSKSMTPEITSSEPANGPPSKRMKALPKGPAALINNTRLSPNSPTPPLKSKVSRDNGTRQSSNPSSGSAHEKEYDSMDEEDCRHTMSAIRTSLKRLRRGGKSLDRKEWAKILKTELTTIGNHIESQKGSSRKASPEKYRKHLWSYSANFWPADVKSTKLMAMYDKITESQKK

Structure (SMILES) | Percent Effect [1] | Percent Effect [2] | Percent Effect [3] | Percent Effect [4] | Percent Effect (Trypanosoma cruzi) | Percent Effect [5] | Percent Effect [6] | Percent Effect (Homo sapiens) | Percent Effect [7] | Percent Effect [8] | Percent Effect [9]
CCN1CCN(C2CCN(Cc3noc(C)n3)CC2)C1=O | -5.08% | 25.3% | -3.66% | -5.18% | 1.98% | 0.38% | 5.16% | -0.161% | 7.39% | 21.5% | -6.23%
Cc1ccccc1CS(=O)(=O)NCCCN1CCCCC1 | -6.3% | 5.33% | 6.44% | 24.2% | 0.292% | 2.6% | 6.63% | 7.26% | 1.64% | 3.7% | -2.2%
CCNC(=O)[C@@H]1C[C@H](NC(=O)c2ccccc2C#N)CN1CCCSC | -6.15% | -2.74% | -0.485% | 8.44% | 0.794% | 0.399% | 11.4% | -3.71% | 2.08% | 18.5% | 1.18%
Cc1cccnc1NC(=O)C1CCCN1Cc1ccccc1 (configuration not stated) | -3.6% | 2.67% | -2.13% | -2.53% | -9.06% | -3.12% | 21.3% | 16.8% | 0.546% | -1.24% | -9.24%
CC(C)c1noc(CCC(=O)NC(C)c2nnc3n2CCCCC3)n1 (configuration not stated) | -2.21% | -2.7% | -3.53% | -8.65% | -1.47% | -2.23% | 2.83% | -7.58% | -9.68% | 1.24% | 80%
Nc1nc(CN2CCCC(Cn3cncn3)C2)nc2ccccc12 (configuration not stated) | 1.55% | -2.7% | -3.95% | 9.62% | 3.06% | -2.03% | -5.92% | 3.26% | 4.95% | 6.1% | 1.99%
CCOCC1CN(S(=O)(=O)N(C)C)Cc2cnn(C)c21 (configuration not stated) | -2.24% | 5.48% | -0.778% | 4.27% | -5.16% | -8.38% | 4.71% | 11.6% | 7.29% | 1.24% | -2.91%
O=C(CCc1ccc(O)cc1)N1CCC(Cc2ccc(CO)cc2)C1 (configuration not stated) | -2.29% | 6.94% | 21.8% | -5.94% | -2.82% | 1.32% | 8.6% | -10.8% | 5.26% | 12.8% | -1.12%
CC(=O)NC(C)(C)C(=O)Nc1ncc(Cc2ccc(C)c(F)c2)s1 | -2.79% | 13.9% | 1.18% | 3.12% | 8.51% | -2.37% | 13.2% | 28.2% | 5.21% | 17.7% | -33.1%
Cn1cc(CNC2CCCN(Cc3noc(C4CC4)n3)C2)cn1 (configuration not stated) | -1.45% | 13.2% | 1.88% | -6.33% | -4.51% | 5.75% | 18.7% | 28.1% | 2.45% | 12.2% | -11.8%
Cc1csc(N2CCN(C(=O)CCn3cncn3)CC2)n1 | -2.99% | 17.7% | -7.64% | 11.1% | 0.472% | 4.18% | 6.31% | -0.236% | 8.37% | 21.5% | -6.07%
CC(C)n1cc(S(=O)(=O)N2CCCCC2)cn1 | -5.5% | 14.7% | -5.08% | 14.1% | 0.393% | -2.29% | 15.7% | 2.73% | 6.35% | 15.4% | -8.47%
NCC(c1ccccc1)N1CCc2sccc2C1 (configuration not stated) | -1.09% | 7.89% | -9.46% | -3.01% | -3.41% | -5.92% | 17.6% | 5.62% | 8.51% | 18.2% | -3.07%
Cc1nc(-c2ccco2)ccc1C(=O)N1CCCC1Cn1cccn1 (configuration not stated) | -2.79% | 1.27% | 3.11% | 2.49% | -0.513% | 3.66% | 13.4% | 7.74% | 4.17% | 0% | -8.65%
COc1ccc(CC(=O)N(C)Cc2nnc3ccccn23)cc1 | -4.71% | 26% | 2.72% | -2.77% | 3.62% | -6.53% | 17.1% | 12.6% | 8.57% | 25.9% | 77.9%
O=C(NCC(=O)N1CCCCC1)c1ccc(Cl)cc1I | -0.681% | 5.41% | -6.27% | 3.75% | 8.49% | 0% | 10.5% | 13.7% | 2.65% | 12.2% | -1.27%
COc1ccc(CN2CCCC(Nc3cccc(F)c3)C2)cc1O (configuration not stated) | -3.14% | 0% | -3.77% | -2% | -0.293% | -0.744% | -5.06% | 53.9% | 2.15% | 6.17% | 1.38%
O=C(c1ccnnc1)N1C[C@H]2CCC[C@@]2(COCC2CCOCC2)C1 | -1.23% | -16.2% | 2.91% | 1.16% | 7.72% | -2.87% | 9.04% | -6.27% | -1.08% | 5.13% | 0.739%
CC(C)c1nnc2n1CCN(CC(=O)Nc1sccc1C#N)C2 | -8.13% | 7.89% | -4.21% | -3.31% | -3.83% | 1.08% | -3.13% | -0.485% | -2.46% | -6.17% | 3.89%
Cc1cc(N(C)C)nc(C2(C)CCCN2C(=O)c2cnccn2)n1 (configuration not stated) | -2.86% | 8% | 5.28% | -5.27% | 7.48% | 2.1% | 11.4% | -1.62% | 1.06% | 8.97% | -2.81%
CCN1CCN(S(=O)(=O)c2cc(Cl)c(Cl)cc2C)CC1 | -2.56% | 2.6% | 5.2% | 3.88% | -3.83% | -4.14% | -4.99% | -8.04% | -28% | 1.24% | 3.26%
CCn1ccc(C(=O)NCCCN2CCOCC2)n1 | -1.56% | 5.2% | -2.13% | 4.7% | -0.492% | -2.76% | 22% | 4.11% | 7.53% | 13.6% | 0.597%
